In all, about 13,000 compounds went through this assay and about 3,200 (25%) showed an effect of 50% or more. The list shows a part of the results.
tested on: P. falciparum stage V gametocytes; design: BacTiter-Glo ATP luminescence viability of purified stage V gametocytes in 384-well plates, per cent inhibition versus DMSO; details: 48 h, 5 µM; inhibitor

Row | SMILES | % Inhibition
1 | O=C(Nc1ccccc1)OCCOc1ccc(CC2SC(=O)NC2=O)cc1 (centres unmarked) [TCMDC-131642] | 13.3%
2 | CN(Cc1cccc(F)c1)C1CCN(c2cc(NC(=O)c3cccc(F)c3)ccn2)CC1 [TCMDC-135015] | -7.193%
3 | COc1ccc(O)c(Cc2cnc3nc(N)[nH]c(=O)c3c2C)c1 [TCMDC-137766] | -34.15%
4 | COc1ccc2nccc([C@@H](O)CN3CCC(NC(=O)C(c4ccccc4C)N4CCC(Cc5ccccc5)CC4)CC3)c2c1 (some centres unmarked) [TCMDC-141102] | 2.818%
5 | Oc1cc2ccccc2cc1CNC1CCCCC1 [TCMDC-131977] | -28.97%
6 | CCCC(C(CC1CCC(C)CC1)C(=O)NC(CCCNc1ncccn1)C(=O)Nc1nccs1)N(O)C=O (stereo not drawn) [TCMDC-138160] | 11.06%
7 | Cc1nc(C)n(CC(=O)Nc2cccc(-c3cccc(-c4nc5ccc(C(F)(F)F)cc5[nH]4)c3)c2)n1 [TCMDC-137134] | -7.323%
8 | CC1CN(c2cnn(Cc3ccc(NC(=O)Nc4ccc(F)cc4[N+](=O)[O-])cc3)c(=O)c2Cl)CC(C)N1 (centres unmarked) [TCMDC-141939] | 5.517%
9 | C=CCOc1cccc2c1CCN(CCN1CCC(NC(=O)c3ccc(-c4ccc(Cl)cc4)cc3)CC1)C2 [TCMDC-135633] | -61.81%
10 | CCCc1ccc(N2C(N)=NC(N)=NC2(C)C)cc1 [TCMDC-137706] | 5.239%
11 | Cc1ccc(C2(CN3CCC(NC(=O)c4[nH]ncc4Cl)CC3)CCCCC2)cc1 [TCMDC-124838] | 29.65%
12 | CC(C)(CNC(=O)[C@H]1CCCN1)c1nc(-c2ccc(Cl)c(O)c2)c(-c2ccncc2)[nH]1 [TCMDC-141060] | -63.79%
13 | Nc1nc(N)c2c(Oc3ccc(Cl)c(Cl)c3)cccc2n1 [TCMDC-137740] | -61.22%
14 | CCC1N=C(N)N=C(N)N1OCc1ccc(Cl)c(Cl)c1 (centres unmarked) [TCMDC-131593] | 19.76%
15 | CCN1CCN(c2cc(C)c3cc(NC(=O)c4cc(OC)cc(OC)c4)ccc3n2)CC1 [TCMDC-125575] | -6.076%
16 | COc1cc(Cc2cnc(N)nc2N)c2c(c1OC)OC(C)C=C2 (stereo not drawn) [TCMDC-137896] | 4.903%
17 | COc1ccc(OC)c2c1CCN(C)C2Cc1cccc2ccccc12 (stereo not drawn) [TCMDC-137509] | 12.85%
18 | CN(C)Cc1ccc(CNC2CCN(Cc3ccccc3Cl)CC2)cc1 [TCMDC-141671] | -2.208%
19 | Cn1c(Nc2cc(C(C)(C)C)on2)nc2cc(Nc3ccnc(Nc4cccc(S(=O)(=O)N5CCOCC5)c4)n3)ccc21 [TCMDC-134098] | 97.72%
20 | O=C(/C=C/c1ccc(Cl)c(Cl)c1)NCCCCCN1CCC(NC(=O)Nc2ccc(F)c(F)c2)CC1 [TCMDC-135714] | -48.39%
21 | CC(CN1CCN(C)CC1)C(=O)Nc1ccc(-c2ccc(-c3nc4ccccc4[nH]3)cc2)cc1 (stereo not drawn) [TCMDC-137148] | 72.16%
22 | O=[N+]([O-])c1cccc(CNC2CCN(Cc3ccc(-c4ccccc4)cc3)CC2)c1 [TCMDC-141203] | 57.53%

Row | SMILES | % Inhibition
23 | CN(c1cc(NC(=O)c2ccc(F)cc2)ccn1)C1CCN(Cc2ccc(C#N)cc2)CC1 [TCMDC-134979] | 11.6%
24 | CCS(=O)(=O)c1ccc(/C(=N/OC)c2ccc[nH]2)cc1 [TCMDC-139022] | -5.005%
25 | CCCN1CCN(Cc2ccc(-c3ccc(-c4nc5ccccc5[nH]4)s3)cc2)CC1 [TCMDC-136767] | -1.011%
26 | Cn1cc(C(=O)Nc2cccc(-c3cccc(-c4nc5ccccc5[nH]4)c3)c2)n(C)c1=O [TCMDC-137135] | -5.62%
27 | COCC(=O)N(Cc1ccccc1-c1cccc(CNCCc2ccccc2)c1)C1CCN(Cc2ccccc2)CC1 [TCMDC-140533] | 103.5%
28 | Nc1nccc2ccc(-c3cccc4ncccc34)cc12 [TCMDC-133424] | 95.32%
29 | CC(C)c1ccc(CN2CCC(CNC(=O)c3cc(-c4cccc(F)c4)cs3)C2)cc1 (centres unmarked) [TCMDC-134437] | 107.7%
30 | Cc1cc(NCCC(=O)NCc2cccc(F)c2)nc(NCCc2ccc(F)cc2)n1 [TCMDC-134781] | 71.46%
31 | Cc1c(CCNC(=O)CCCN2CC(C)CC(C)C2)c2ccccc2n1C (centres unmarked) [TCMDC-131457] | 10.13%
32 | O=C(NC1CC1)c1cnc(N2CCCC(c3ccccc3)C2)c(Cl)c1 (stereo not drawn) [TCMDC-134608] | 7.948%
33 | Nc1ccc(-c2ccc3ccnc(N)c3c2)cn1 [TCMDC-133428] | 40.89%
34 | CS(=O)(=O)CCNCc1nc(-c2ccc3c(Nc4ccc(Oc5ccccn5)cc4)ccnc3c2)cs1 [TCMDC-138438] | -37.4%
35 | O=C(/C=C/c1ccc(Cl)c(Cl)c1)NCC1CCC(CN2CCC(c3c[nH]c4ccccc34)CC2)CC1 (centres unmarked) [TCMDC-139484] | 1.039%
36 | Cc1cccc2[nH]c(-c3cccc(-c4ccc(NC(=O)NCc5cccc(F)c5)cc4)c3)nc12 [TCMDC-133289] | 46.25%
37 | Cc1[nH]c2ccccc2c1C(=O)CSc1nn(-c2ccccc2)c(=S)s1 [TCMDC-124893] | 60.68%
38 | COc1ccc(CCN2CCC(Nc3nc4ccccc4n3CCc3ccc(OC)cc3)CC2)cc1 [TCMDC-123918] | 9.396%
39 | CCN(Cc1ccc(-c2ccc(C(F)(F)F)cc2)cc1)C(=O)Cn1c(SCc2cccc(F)c2F)cc(=O)c2cc(CN3CCCCC3)ccc21 [TCMDC-141592] | 106.5%
40 | CC(=O)Nc1cccc(C(=O)Nc2cccc(-c3ccc(-c4nc5ccc(F)cc5[nH]4)cc3)c2)c1 [TCMDC-132139] | -25.67%
41 | CC(C)COc1ccc2ccccc2c1CNCCCCCCNCc1c(OCC(C)C)ccc2ccccc12 [TCMDC-137972] | 129.3%
42 | c1ccc(CN2CCC(NCc3ccc(-c4ccc(CNCc5cccnc5)cn4)cc3)CC2)cc1 [TCMDC-141613] | -15.37%
43 | CNCCNCc1cccc(-c2cccc(-c3nc4c(C)cccc4[nH]3)c2)c1 [TCMDC-132825] | 101.1%
44 | Cc1ccccc1NC1=NC(=S)N(c2cccc(C(F)(F)F)c2)C12CCC(C(C)(C)C)CC2 (centres unmarked) [TCMDC-125677] | 20.36%

Row | SMILES | % Inhibition
45 | O=C(/C=C/c1ccc(Cl)c(Cl)c1)NCCCCCN1CCN(C(=O)Nc2cccc(F)c2)CC1 [TCMDC-135731] | 4.224%
46 | Nc1nc(N)c2c(ccn2Cc2cc3c(cc2Cl)OCO3)n1 [TCMDC-137328] | -14.37%
47 | COc1ccccc1CCNc1ncnc2c1[nH]c1ccc(F)cc12 [TCMDC-124556] | 39.14%
48 | CCCn1c(SCC(=O)Nc2cc(C(F)(F)F)ccc2Cl)n[nH]c1=O [TCMDC-123566] | -8.395%
49 | Cc1cc(C(=O)CN2C(=O)NC(C)(c3ccc4ccccc4c3)C2=O)c(C)n1Cc1ccco1 (stereo not drawn) [TCMDC-125044] | -21.37%
50 | COc1ccccc1CCNc1nc(C)cc(NCCC(=O)Nc2ccccc2)n1 [TCMDC-134800] | 76.83%
51 | COc1ccc2nccc([C@@H](O)CN3CCC(NC(=O)C(c4cc5ccccc5o4)N4CCN(Cc5ccccc5)CC4)CC3)c2c1 (stereo partly drawn) [TCMDC-140988] | 30.33%
52 | O=C1COc2ccc(S(=O)(=O)N3CCC[C@@H]3CCN3CCC(c4c[nH]c5cnccc45)CC3)cc2N1 [TCMDC-141172] | 41.57%
53 | CCOCCCNc1sc(S(=O)(=O)c2ccccc2)nc1S(=O)(=O)c1ccc(C)cc1 [TCMDC-124750] | 20.27%
54 | CCCCOc1ccc(-c2nc3ccccc3[nH]2)cc1 [TCMDC-123930] | 57.83%
55 | CCCNC(=O)c1cncc(-c2ccc(CNC(CC)c3ccccc3)cc2)c1 (centres unmarked) [TCMDC-134238] | -1.576%
56 | O=C(Nc1ccc(OC2CCN(Cc3ccsc3)C2)c(Cl)c1)c1cccs1 (centres unmarked) [TCMDC-133948] | 17.98%
57 | COc1cc(F)c2ncc(Cl)c(CCN3CCC(NCc4ccc5c(c4)NC(=O)CS5)CC3)c2c1 [TCMDC-135620] | 12.4%
58 | Cc1cccc2nc(-c3ccc(-c4ccc(CNCCCNS(C)(=O)=O)cc4)s3)[nH]c12.O=C(O)C(F)(F)F [TCMDC-133085] | 13.51%
59 | CCCc1cn2c3c(cc(C(=O)N[C@@H](Cc4ccccc4)[C@H](O)CNC4CCCCC4)cc13)N(CC)S(=O)(=O)CC2 [TCMDC-135773] | 81.38%
60 | Cc1cc(OCCCN2CCC(NS(=O)(=O)c3cccc(Br)c3)C2)c2ccccc2n1 (centres unmarked) [TCMDC-136283] | -24.53%
61 | CN1CCN(CCCN(Cc2csc(-c3ccc(CNCc4ccccc4)cc3)n2)S(=O)(=O)c2ccc(F)cc2)CC1 [TCMDC-141601] | 76.11%
62 | CN(C)Cc1cccc(-c2cc3c(-c4cnn(C)c4)c(Cl)cnc3[nH]2)c1 [TCMDC-134147] | -89.46%
63 | COc1ccc(NCc2cccc(-c3cccc(CNCCc4ccccc4)c3)c2)cc1 [TCMDC-140485] | -4.016%
64 | CCOc1cc(C(=O)NCc2cccc(C(F)(F)F)c2)ccc1-c1nc2ccc(Cl)cc2[nH]1 [TCMDC-140902] | 11.85%
65 | CC(C)CNCc1cccc(-c2cccc(CN(C(=O)c3cccs3)C3CCN(Cc4ccccc4)CC3)c2)c1 [TCMDC-140565] | 96.32%

Source: article PMC4552634, “A New Set of Chemical Starting Points with Plasmodium falciparum Transmission-Blocking Potential for Antimalarial Drug Discovery” (PLoS ONE, 2015)
